Measurements from PubChem BioAssay AID488864 (Broad Institute, 2010).
Results with a measured potency or affinity are listed apart. Active and inactive are the calls of the source.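 How the source made its calls: active means ATP signal reduced by compound, with fitted active dose under ten times the top valid tested dose; inactive means the rest, compounds that increase ATP levels included.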

Assay: cellular ATP toxicity in rat beta cells – cell-based, CellTiter-Glo luminescence, INS-1E, dry powder, cytotoxicity control for beta-cell cytokine protection project, dose response (AID 488864)
Conditions: INS-1E rat beta cells, 48 h, no cytokines; series mostly up to 26 µM; activity change, negative = ATP decrease: at the top concentration

Row | SMILES | activity change, negative = ATP decrease
1 | C[C@@H]1CN([C@@H](C)CO)C(=O)c2cccc(NC(=O)Nc3cccc4ccccc34)c2O[C@H]1CN(C)S(C)(=O)=O | 1.3% (inactive)
2 | COc1ccc(S(=O)(=O)N(C)C[C@@H]2Oc3c(NC(=O)Nc4cccc5ccccc45)cccc3C(=O)N([C@H](C)CO)C[C@H]2C)cc1 | 13.1% [at 23.5 µM] (inactive)
3 | CNC[C@@H]1Oc2c(NC(=O)Nc3cccc4ccccc34)cccc2C(=O)N([C@@H](C)CO)C[C@H]1C | -0.69% (inactive)
4 | COc1ccc(S(=O)(=O)N(C)C[C@@H]2Oc3c(NC(=O)Nc4cccc5ccccc45)cccc3C(=O)N([C@@H](C)CO)C[C@H]2C)cc1OC | 1.83% (inactive)
5 | C[C@@H]1CN([C@@H](C)CO)C(=O)c2cccc(NS(=O)(=O)c3ccccc3)c2O[C@H]1CN(C)Cc1ccc(C(F)(F)F)cc1 | 1.05% (inactive)
6 | N#Cc1ccc2cc(Br)c(C(F)(F)P(=O)(O)O)cc2c1 | -3.66% (inactive)
7 | COc1ccc(S(=O)(=O)N(C)C[C@@H]2Oc3c(NC(=O)Nc4cccc5ccccc45)cccc3C(=O)N([C@@H](C)CO)C[C@H]2C)cc1F | 12% (inactive)
8 | C[C@@H]1CN([C@@H](C)CO)C(=O)c2cccc(NC(=O)Nc3cccc4ccccc34)c2O[C@H]1CN(C)C(=O)Nc1ccccc1 | -6.04% [at 23.5 µM] (inactive)
9 | COc1ccc(S(=O)(=O)N(C)C[C@@H]2Oc3c(NS(=O)(=O)c4ccc(C)cc4)cccc3C(=O)N([C@@H](C)CO)C[C@H]2C)cc1 | 7.96% [at 23.5 µM] (inactive)
10 | COc1ccc(S(=O)(=O)Nc2cccc3c2O[C@@H](CN(C)S(=O)(=O)c2ccc(OC)cc2)[C@H](C)CN([C@@H](C)CO)C3=O)cc1 | 0.616% (inactive)
11 | C[C@@H]1CN([C@@H](C)CO)C(=O)c2cccc(NC(=O)Nc3cccc4ccccc34)c2O[C@H]1CN(C)CC1CC1 | 0.187% (inactive)
12 | COc1ccc(S(=O)(=O)N(C)C[C@@H]2Oc3c(NC(=O)C4CC4)cccc3C(=O)N([C@@H](C)CO)C[C@H]2C)cc1 | 1.69% [at 23.5 µM] (inactive)
13 | C[C@@H]1CN([C@@H](C)CO)C(=O)c2cccc(NC(=O)Nc3cccc4ccccc34)c2O[C@H]1CN(C)S(=O)(=O)c1ccccc1 | 6.66% (inactive)
14 | C[C@@H]1CN([C@@H](C)CO)C(=O)c2cccc(NC(=O)Nc3cccc4ccccc34)c2O[C@H]1CN(C)S(=O)(=O)c1cn(C)cn1 | 2.81% (inactive)
15 | C[C@@H]1CN([C@@H](C)CO)C(=O)c2cccc(NC(=O)Nc3cccc4ccccc34)c2O[C@H]1CN(C)C(=O)Nc1ccc(F)cc1 | 9.31% (inactive)
16 | COc1ccc(S(=O)(=O)N(C)C[C@@H]2Oc3c(NC(=O)NC(C)C)cccc3C(=O)N([C@@H](C)CO)C[C@H]2C)cc1 | 1.96% (inactive)
17 | C[C@@H]1CN([C@H](C)CO)C(=O)c2cccc(NC(=O)Nc3ccccc3)c2O[C@H]1CN(C)S(=O)(=O)c1ccc(Cl)cc1 | 7.7% (inactive)
18 | C[C@@H]1CN([C@@H](C)CO)C(=O)c2cccc(NC(=O)Nc3cccc4ccccc34)c2O[C@H]1CN(C)S(=O)(=O)c1ccccc1F | 6.08% (inactive)
19 | C[C@H]1CN([C@@H](C)CO)C(=O)c2cccc(NC(=O)NC3CCCCC3)c2O[C@@H]1CN(C)S(C)(=O)=O | -1.82% (inactive)
20 | COc1ccc(S(=O)(=O)N(C)C[C@@H]2Oc3c(NS(=O)(=O)c4ccc(Cl)cc4)cccc3C(=O)N([C@@H](C)CO)C[C@H]2C)cc1 | 2.03% (inactive)
21 | COc1ccc(S(=O)(=O)N(C)C[C@@H]2Oc3c(cccc3N(C)C)C(=O)N([C@@H](C)CO)C[C@H]2C)cc1 | 5.31% [at 23.5 µM] (inactive)
22 | C[C@@H]1CN([C@@H](C)CO)C(=O)c2cccc(NC(=O)Nc3ccccc3)c2O[C@H]1CN(C)S(=O)(=O)c1ccc(F)cc1 | -0.503% (inactive)
23 | COc1ccc(S(=O)(=O)N(C)C[C@@H]2Oc3c(NC(=O)Nc4ccc(F)cc4)cccc3C(=O)N([C@H](C)CO)C[C@H]2C)cc1 | 1.45% (inactive)
24 | C[C@@H]1CN([C@@H](C)CO)C(=O)c2cccc(NC(=O)Nc3ccc(F)cc3)c2O[C@H]1CN(C)S(=O)(=O)c1ccc(F)cc1 | 5.77% (inactive)
25 | COc1ccc(S(=O)(=O)N(C)C[C@@H]2Oc3c(NC(=O)Nc4c(C)noc4C)cccc3C(=O)N([C@@H](C)CO)C[C@H]2C)cc1 | 2.2% (inactive)
26 | C[C@@H]1CN([C@@H](C)CO)C(=O)c2cccc(NC(=O)Nc3cccc4ccccc34)c2O[C@H]1CN(C)S(=O)(=O)c1cccs1 | 8.1% (inactive)
27 | COc1ccc(S(=O)(=O)N(C)C[C@@H]2Oc3c(NC(=O)c4cccc5ccccc45)cccc3C(=O)N([C@@H](C)CO)C[C@H]2C)cc1 | 4.48% (inactive)
28 | COc1ccc(S(=O)(=O)N(C)C[C@@H]2Oc3c(NC(=O)Nc4ccc(C(F)(F)F)cc4)cccc3C(=O)N([C@@H](C)CO)C[C@H]2C)cc1 | -1.88% (inactive)
